# Hits are enriched below; roughly 10% of the tested compounds scored in any of these assays.
# Sfp PPTase inh – blocks B. subtilis Sfp PPTase activity. Q9F4F7. Biochemical Sfp PPTase activity, qHTS. Potency, µM, inactives show largest response in the series, negative = inhibition, usual class: inhibitors. 3.5% of 310,000 active. AID 1490;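 further: the enzyme is Sfp with the accession as filed and its product quenches rhodamine fluorescence; potency means the concentration at half of the fitted maximal effect; 0% = enzyme reaction without inhibitor and -100% = no enzyme wells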
#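 With Hepes-Na pH 7.6 buffer containing 10 mM MgCl2, Sfp (15 nM) modified BHQ-2-YbbR (12.5 uM) using rhodamine-CoA (5 uM). Two reads 30 minutes apart at 525/598 nm yielded each well's rate.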
# VDR inhibitor – inhibitors of human vitamin D receptor; VDR-SRC2-3 peptide fluorescence polarization, 2 h; Potency, µM, without a hit: max response, negative = inhibition, most hits filed as inhibitors; P11473; 0.93% of 400,000 active; AID 504847; further: potency means the concentration at half of the fitted maximal effect
#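 Reagent solutions, kept cold and dark, are dispensed first; compounds are then pinned in at 23 nl, plates briefly spun, and incubated 2 h at ambient temperature. Inhibition of VDR–SRC2-3 peptide binding is read by fluorescence polarization.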
# CCT chaperon mod – modulators of cytosolic chaperonin (CCT/TRiC) activity. purified chaperonin ATPase assay, HTRF ADP detection, 30 min. activity change, % (test concentration not listed), hits read low. 0.3% of 360,000 active. AID 651819; in the data active means activity change below about -30%
#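 Nucleotide hydrolysis assay: TRiC at 20–40 nM final (set by batch activity) with 10 uM ATP, 30 min at 37 °C, in presence of 76 uM compound. Detection by competitive ADP HTRF, 30 min ambient.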
# PLK1 PBD inh – inhibitors of human PLK1 polo-box domain binding | 2.8% of 360,000 active | Plk1 PBD binding of FITC phosphopeptide, fluorescence polarization | P53350 | AID 720504 | Potency, µM, without a hit: max response, negative = inhibition, hits mostly inhibitors; further: potency means the concentration at half of the fitted maximal effect; series mostly up to about 57 µM; nearly all actives have a fitted effect of over 65% in size
# Target sequence (P53350 whole entry, looked up, the tested form may be a part): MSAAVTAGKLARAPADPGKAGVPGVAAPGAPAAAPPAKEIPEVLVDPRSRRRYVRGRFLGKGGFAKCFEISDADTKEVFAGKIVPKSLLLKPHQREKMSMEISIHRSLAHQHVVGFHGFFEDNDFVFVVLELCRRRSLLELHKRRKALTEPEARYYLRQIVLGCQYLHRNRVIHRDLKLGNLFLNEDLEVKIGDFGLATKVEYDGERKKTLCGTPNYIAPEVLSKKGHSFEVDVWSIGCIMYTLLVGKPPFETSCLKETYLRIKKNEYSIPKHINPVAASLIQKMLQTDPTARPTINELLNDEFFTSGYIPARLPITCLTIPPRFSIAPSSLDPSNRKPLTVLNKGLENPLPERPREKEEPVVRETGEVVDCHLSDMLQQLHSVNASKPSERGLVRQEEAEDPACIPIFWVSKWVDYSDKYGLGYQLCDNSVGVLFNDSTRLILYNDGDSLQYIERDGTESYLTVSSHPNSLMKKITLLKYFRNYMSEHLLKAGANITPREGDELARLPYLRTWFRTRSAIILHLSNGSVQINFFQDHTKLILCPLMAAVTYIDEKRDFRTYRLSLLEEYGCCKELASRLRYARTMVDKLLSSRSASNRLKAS
# MmCpn inh – M. maripaludis TRiC chaperonin inhibition; purified Mm-Cpn ATPase, ADP Transcreener TR-FRET; 0.031% of 330,000 active; Potency, µM (series often up to 76.9 µM), without a hit: at the highest dose activity, negative = inhibition, most hits filed as inhibitors; AID 504842; further: potency means the concentration at half of the fitted maximal effect; nearly all actives have a fitted effect of over 80% in size
#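 Purified archaeal chaperonin (25 nM final) was preincubated with compound for 10 min at 37°C, then ATP (10 uM final) was added for 30 min at 37°C in Tris pH 7.4/KCl/MgCl2/DTT buffer. ADP was quantified by HTRF Transcreener TR-FRET.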
# G9a block – inhibitors of human histone lysine methyltransferase G9a; 8.8% of 350,000 active; Q96KQ7; G9a H3K9 monomethylation, AlphaScreen, 2 h; Potency, µM (highest dose often 102 µM), inactives show top-dose activity, negative = inhibition, usual class: inhibitors; further: potency means the concentration at half of the fitted maximal effect; nearly all actives have a fitted effect of over 75% in size
#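 Signal arises when biotinylated H3K9 peptide, once monomethylated, bridges streptavidin donor and antibody-captured acceptor beads. Enzyme at 20 nM was preincubated 15 min with test compounds; peptide 500 nM and SAM 20 uM then reacted for 2 h.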
# Active calls of the source: *; ? = inconclusive; . = no result shown; ! = not active in a repeat; [ ] = remark or other dose. Unless noted, the call rests on the fitted dose curve; in most records, active means well fitted curve in the direction sought with a large enough effect; inconclusive means small, poorly fitted or top-dose-only effect, or another doubt; inactive means no such curve, though single readings can be large; an effect the other way counts as inactive or inconclusive. Unless noted, on the % scale 0 is the no-effect control and ±100 the full control effect.
SMILES,Sfp PPTase inh,VDR inhibitor,CCT chaperon mod,PLK1 PBD inh,MmCpn inh,G9a block
CCOC(=O)c1c(C)oc2ncnc(N3CCN(c4ccccc4OC)CC3)c12,.,9%,.,.,.,?
COc1ccc2c(CC(=O)OCC(=O)N3CCc4ccccc43)coc2c1,19%,?,-1,27µM*,0%,-12%[12.7 µM]
Cc1cccc(-n2nnnc2SCC(=O)Nc2ccc(N3CCN(C)CC3)cc2)c1,4%,-8%,2,?,0%,45µM*
CCc1nnc(NC(=O)C2CCCN2S(=O)(=O)c2ccc(C)cc2)s1 (stereo unspecified),16%,1%,-3,-1%,3%,-39%
CCOC(=O)CSC1=C(C#N)C(c2ccccc2)C(C(C)=O)=C(C)N1 (stereo unspecified),79µM*,41%,1,-27%,-6%,-3%[0.501 µM]
CC1CCN(c2ccc(NC(=O)c3ccc([N+](=O)[O-])o3)cc2)CC1,.,5%,3,-3%,-2%,35µM*
CCOC(=O)/C(C)=N/NC(C)=O,-2%,6%,.,.,.,.
CC(C)(C)N/N=C/c1c(O)n(-c2ccc(Cl)cn2)c(=O)c2ccccc12,-9%,-10%,-1,-11%,-3%,3.2µM*
O=C(O)Cc1sc(Nc2cccc3ccccc23)nc1-c1ccccc1,.,-20%,-4,-26%,-11%,-42%[12.7 µM]
CCN1CCN(c2cc(C)c3cc(NC(=S)N4CCN(c5ccccc5F)CC4)ccc3n2)CC1,-6%,14%,0,2%,?,45µM*
O=C(O)c1ccccc1N/N=C/c1cc(Br)cc(Br)c1O,-13%,?,-4,21µM*,-2%,.
Cc1nc2cccnc2n1-c1cccc(C(=O)NCc2ccc(OC(C)C)cc2)c1,.,-1%,.,.,.,-30%[59 µM]
CCOC(=O)N1CCc2c(sc3c2c(=O)n(Cc2ccccc2)c(=O)n3Cc2cc(C)ccc2C)C1,.,3%,.,.,.,-34%[59 µM]
Fc1cccc(CN2CCN(c3ncccn3)CC2)c1,45µM*,10%,0,2%,0%,?
C[N+](C)(CCOc1ccccc1)Cc1ccccc1 (tested in a mixture with another compound),-11%,-9%,2,?,-2%,40µM*
COCC(=O)N(Cc1cc2ccc(C)cc2[nH]c1=O)c1ccc(C)cc1C,14%,6%,3,-5%,-3%,-7%
COc1ccc(C(=O)OCC(=O)NC2CC2)cc1S(=O)(=O)N(C)Cc1ccccc1,.,-11%,1,0%,0%,50µM*
COc1ccccc1NC(=O)c1ccccc1NC(=O)c1cc(Cl)ccc1NC(=O)c1ccco1,16µM*,7%,1,-5%,-8%,0%[59 µM]
COc1ccccc1NCC(=O)N/N=C/C=C/c1ccccc1,-19%,-9%,0,-8%,-1%,28µM*
CCOC(=O)N/N=C1\CC(C)CC(C)(C)C1 (stereo unspecified),17%,-6%,-10,-11%,-1%,21%[59 µM]
CCOC(=O)c1c(C)[nH]c(C(=O)CN2CCN(CC)CC2)c1C,79µM*,-3%,-1,4%,-3%,.
COc1ccc(N2CCN(C(=O)CSc3nnc4c(C)cc5c(C)cc(C)cc5n34)CC2)cc1,-17%,8%,3,-6%,4%,?
COc1ccc(OCCn2cnc(Cl)c2Cl)cc1,10%,0%,0,-17%,0%,-25%
CC(C)(C)C(=O)N1CCN(c2ccc(NC(=O)c3ccc([N+](=O)[O-])o3)cc2)CC1,12%,-12%,0,-8%,-1%,-16%[59 µM]
COc1ccc(-n2c(C)cc(C(=O)CN3C(=O)c4ccccc4C3=O)c2C)cc1,4%,17%,1,-10%,0%,1%[59 µM]
SMILES,Sfp PPTase inh,VDR inhibitor,CCT chaperon mod,PLK1 PBD inh,MmCpn inh,G9a block
CC(C(=O)N(C)Cc1ccccc1)N1CCN(C/C=C/c2ccccc2)CC1 (stereo unspecified),-13%,-9%,-1,-15%,-6%,20µM*
CC(C)[C@H](NC(=O)[C@@H]1CSC2c3ccccc3C(=O)N21)C(=O)NCc1ccco1 (stereo partly specified),?,-14%,-1,-19%,2%,.
Nn1c(SCc2cn3cc(Cl)ccc3n2)nnc1-c1ccncc1,-19%,?,-3,11µM*,0%,45µM*
Cn1c2ccccc2c(=O)c2c(=O)n(Cc3ccco3)c(-c3ccc(F)cc3)nc21,?,-15%,1,-14%,2%,?
CCOc1ccc(Nc2nc3ccccc3n3c(CC)nnc23)cc1,.,-3%,.,.,.,-29%[59 µM]
CCOC(=O)c1c(-c2cccc([N+](=O)[O-])c2)csc1N,-14%,-25%,-2,30µM*,0%,?
COc1ccc(OCC(=O)Nc2cc(OC)cc(OC)c2)cc1,-2%,-4%,-46*,-4%,3%,27%[59 µM]
COc1ccc(C2/C(=C(\O)c3ccc4c(c3)OCCO4)C(=O)C(=O)N2CCCn2ccnc2)cc1 (stereo unspecified),-1%,11%,0,-15%,-1%,?
COc1ccc(N2CCN(C(=O)c3nn(-c4ccc(C)cc4)c(=O)n(C)c3=O)CC2)cc1,.,11%,.,.,.,-35%[59 µM]
Cc1cccc(Nc2nc(N)c([N+](=O)[O-])c(N3CCCC(C)C3)n2)c1 (stereo unspecified),6%,2%,-1,-2%,-1%,40µM*
Cc1ccc2c(c1)-c1c(c(C(=O)N3CCN(c4cc(Cl)ccc4C)CC3)nn1C)CS2,.,5%,.,.,.,-10%[59 µM]
Cc1cccc(N2CCN(C(=O)Nc3ccc(F)cc3)CC2C)c1 (stereo unspecified),.,11%,.,.,.,1%[59 µM]
CN(C)c1ccc([C@@H]2[C@@H]([N+](=O)[O-])[C@H]3C=Cc4ccccc4N3[C@H]2C(=O)c2ccc(Cl)cc2)cc1,-14%,-20%,-7,-1%,-1%,7.9µM*
CC(C)[C@@H](OCc1ccccc1)[C@H](C)/C=N\O[C@@H](C)c1cn([C@H](CO)Cc2ccccc2)nn1,-5%,.,.,.,.,.
CCc1nnc(NC(=O)CSc2nc3c([nH]c4ccccc43)c(=O)n2-c2ccc(Cl)cc2)s1,.,2%,.,.,.,18%[59 µM]
Cc1cccc(C(=O)NCC(=O)OCc2cc(=O)n3nc(C)sc3n2)c1,.,14%,.,.,.,8%[59 µM]
Nc1ncnc2c1nc(Br)n2[C@H]1O[C@H]2COP(=O)(O)O[C@H]2[C@@H]1O,14%,-1%,.,.,.,.
CC(=O)Nc1cc(C(=O)N2CCOCC2)ccc1S(=O)(=O)c1ccc(C)cc1,8%,7%,0,-9%,-11%,23%[0.501 µM]
OCc1c[nH]c2ccccc12,1%,-1%,-2,-6%,-3%,13µM*!
O=C(Nc1ccc(S(=O)(=O)Nc2cnc3ccccc3n2)cc1)c1cc(F)c(F)cc1Cl,21%,?,1,30µM*,1%,0%
COc1cc2c3nnc(-c4ccc(F)cc4)c-3cn(Cc3ccc(F)cc3)c2cc1OC,-8%,-6%,-1,?,-1%,50µM*
